Data taken from the supplement of paper PMC6805474.
A number with no mark means an inactive call.

What follows are compounds tested on Schistosoma mansoni schistosomula (NMRI) (assay: phenotypic severity score (0-4); higher = more antischistosomal effect, active = 2 or more). Details: 48 h; 10 µM.
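Note: visual microscopic scoring of shape, motility and density changes versus 0.5% DMSO solvent controls, one point per descriptor, degeneracy or death scored 4, mean of duplicate wells.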

SMILES | phenotypic severity score
Nc1ccc2ncnc(Nc3ccc(OCc4cccc(F)c4)c(Cl)c3)c2c1 | 4 (active)
COc1cccc(-c2nc3c(N4CCCC4)cccc3n2CC2CCCN2)n1 (stereo unspecified) | 4 (active)
O=C(Nc1ccccc1)c1ccc(-c2cc3ccncc3cc2OC2CCNCC2)s1 | 0
O=C(NC1CC1)c1ccc(N2CCC(Cc3ccccc3)CC2)nc1 | 0
O=C(NCCc1ccn(-c2ccccc2)n1)C1CCCCC1 | 0
O=C(NCc1cc(Cl)cc(Cl)c1)c1c(C(F)(F)F)nc2ccccn12 | 1
Oc1c(I)cc(I)c2cccnc12 | 1
CC(C)C(Oc1cccc2ccccc12)C(=O)O (stereo unspecified) | 0
Cc1cc(O)nc(-n2nc(C)cc2C)n1 | 0
Cc1nc(-c2cccc(NCc3ccccc3)c2)[nH]c1C | 0
COc1cc(CN2CCC3(C=Cc4ccccc43)CC2)cc2c1OCO2 | 1
NCCC(O)C(=O)N[C@@H]1C[C@H](N)[C@@H](OC2O[C@H](CN)[C@@H](O)[C@H](O)[C@H]2O)[C@H](O)C1OC1O[C@H](CO)[C@@H](O)[C@H](N)[C@H]1O (stereo partly specified) | 0
N=C(N)Nc1ccc(-c2ccc(-c3ccc(N=C(N)N)c(Cl)c3)o2)cc1Cl | 0
CN1CCN(CCCOc2ncc(Nc3ncc(-c4ccc(C(F)(F)F)c(F)c4)nc3C(N)=O)cn2)CC1 | 3 (active)
NCC(=O)N1CCn2c(nc(-c3ccccc3)c2Nc2ccc3c(c2)OCO3)C1 | 0
O=C(c1ccc(NCCO)cc1)C1C[C@H]1c1ccc(Cl)cc1 (stereo partly specified) | 0
CC(=O)NCC1CN(c2ccc(-c3ccc(CNCc4cn[nH]n4)cc3)c(F)c2)C(=O)O1 (stereo unspecified) | 0
CCOc1ccc(-c2nc(NC(=O)CS(=O)(=O)c3ccccc3)sc2C)cc1 | 0
O=C(c1ccco1)N(CCCn1ccnc1)c1nc2c(Cl)cccc2s1 | 0

SMILES | phenotypic severity score
CN1CCC(c2cc(-c3ccncc3)c(-c3ccc(F)cc3)[nH]2)CC1 | 0
CCCn1c(NC(=O)c2ccc3ccccc3n2)nc2ccccc21 | 0
Nc1ncnc2c1ncn2C[C@@H](O)[C@@H](O)C(=O)O | 0
CC(C)=CCC/C(C)=C\CNCCNC1C2CC3CC(C2)CC1C3 (stereo unspecified) | 4 (active)
COc1ccc2nc(C)cc(OCC(=O)NCc3ccccc3)c2c1 | 0
CN(C)c1cc(NC(=O)Nc2ccccc2)c2ccccc2n1 | 0
Cc1ccc(-c2nc(CN(Cc3ccccn3)C(C)C)cs2)o1 | 1
NC(=O)c1cc(Br)ccc1OCCOc1ccccc1 | 1
C[C@H]1c2cccc(O)c2C(=O)C2=C(O)[C@]3(O)C(=O)C(C(N)=O)=C(O)[C@@H](N(C)C)[C@@H]3[C@@H](O)[C@@H]21 | 0
Cc1nc(-c2ccccn2)nc(N(C)CCc2ccccc2)c1Cl | 4 (active)
OC[C@H]1O[C@@H](n2c3ccc(Cl)cc3c3c(-c4cc5ccccc5o4)ncnc32)C(O)[C@H]1O (stereo partly specified) | 0
O=C(NCc1ccco1)N1CCN(Cc2ccc(Cl)s2)CC1 | 0
CC(=O)NCC1CN(c2ccc(-c3ccc(CO)cc3)c(F)c2)C(=O)O1 (stereo unspecified) | 1
CCC(C)NC(=O)c1ccc(NC(=O)C2(c3ccccc3)CCCC2)cc1 (stereo unspecified) | 0
Nc1ncc(Br)cc1-c1nc2cc(Cl)cnc2[nH]1 | 0
COc1ccc(C2=NN(C3CCCCCC3)C(=O)[C@@H]3CC=CC[C@H]23)cc1OCCCCOc1ccc(-c2nn[nH]n2)cc1 | 0
CC(C)(C)OC(=O)N1CCN(c2nccc(-c3ccc(-c4ccc(Cl)cc4)s3)n2)CC1 | 0
O=C(OCc1ccccc1)N1CCC(c2cc(-c3ccncc3)c(-c3ccc(F)cc3)[nH]2)CC1 | 0
CC(C)NCC(=O)Nc1cccc(C(=O)Nc2cccc(C(F)(F)F)c2)c1 | 0

Same assay, conditions: 72 h; 10 µM

SMILES | phenotypic severity score
Nc1ccc2ncnc(Nc3ccc(OCc4cccc(F)c4)c(Cl)c3)c2c1 | 4 (active)
COc1cccc(-c2nc3c(N4CCCC4)cccc3n2CC2CCCN2)n1 (stereo unspecified) | 4 (active)
O=C(Nc1ccccc1)c1ccc(-c2cc3ccncc3cc2OC2CCNCC2)s1 | 0
O=C(NC1CC1)c1ccc(N2CCC(Cc3ccccc3)CC2)nc1 | 0
O=C(NCCc1ccn(-c2ccccc2)n1)C1CCCCC1 | 0
O=C(NCc1cc(Cl)cc(Cl)c1)c1c(C(F)(F)F)nc2ccccn12 | 0
Oc1c(I)cc(I)c2cccnc12 | 2 (active)
CC(C)C(Oc1cccc2ccccc12)C(=O)O (stereo unspecified) | 0
Cc1cc(O)nc(-n2nc(C)cc2C)n1 | 0
Cc1nc(-c2cccc(NCc3ccccc3)c2)[nH]c1C | 0
COc1cc(CN2CCC3(C=Cc4ccccc43)CC2)cc2c1OCO2 | 0
NCCC(O)C(=O)N[C@@H]1C[C@H](N)[C@@H](OC2O[C@H](CN)[C@@H](O)[C@H](O)[C@H]2O)[C@H](O)C1OC1O[C@H](CO)[C@@H](O)[C@H](N)[C@H]1O (stereo partly specified) | 0
N=C(N)Nc1ccc(-c2ccc(-c3ccc(N=C(N)N)c(Cl)c3)o2)cc1Cl | 0
CN1CCN(CCCOc2ncc(Nc3ncc(-c4ccc(C(F)(F)F)c(F)c4)nc3C(N)=O)cn2)CC1 | 3 (active)
NCC(=O)N1CCn2c(nc(-c3ccccc3)c2Nc2ccc3c(c2)OCO3)C1 | 2 (active)
O=C(c1ccc(NCCO)cc1)C1C[C@H]1c1ccc(Cl)cc1 (stereo partly specified) | 0
CC(=O)NCC1CN(c2ccc(-c3ccc(CNCc4cn[nH]n4)cc3)c(F)c2)C(=O)O1 (stereo unspecified) | 0
CCOc1ccc(-c2nc(NC(=O)CS(=O)(=O)c3ccccc3)sc2C)cc1 | 1
O=C(c1ccco1)N(CCCn1ccnc1)c1nc2c(Cl)cccc2s1 | 0

SMILES | phenotypic severity score
CN1CCC(c2cc(-c3ccncc3)c(-c3ccc(F)cc3)[nH]2)CC1 | 0
CCCn1c(NC(=O)c2ccc3ccccc3n2)nc2ccccc21 | 0
Nc1ncnc2c1ncn2C[C@@H](O)[C@@H](O)C(=O)O | 0
CC(C)=CCC/C(C)=C\CNCCNC1C2CC3CC(C2)CC1C3 (stereo unspecified) | 4 (active)
COc1ccc2nc(C)cc(OCC(=O)NCc3ccccc3)c2c1 | 0
CN(C)c1cc(NC(=O)Nc2ccccc2)c2ccccc2n1 | 0
Cc1ccc(-c2nc(CN(Cc3ccccn3)C(C)C)cs2)o1 | 0
NC(=O)c1cc(Br)ccc1OCCOc1ccccc1 | 2 (active)
C[C@H]1c2cccc(O)c2C(=O)C2=C(O)[C@]3(O)C(=O)C(C(N)=O)=C(O)[C@@H](N(C)C)[C@@H]3[C@@H](O)[C@@H]21 | 0
Cc1nc(-c2ccccn2)nc(N(C)CCc2ccccc2)c1Cl | 4 (active)
OC[C@H]1O[C@@H](n2c3ccc(Cl)cc3c3c(-c4cc5ccccc5o4)ncnc32)C(O)[C@H]1O (stereo partly specified) | 0
O=C(NCc1ccco1)N1CCN(Cc2ccc(Cl)s2)CC1 | 0
CC(=O)NCC1CN(c2ccc(-c3ccc(CO)cc3)c(F)c2)C(=O)O1 (stereo unspecified) | 0
CCC(C)NC(=O)c1ccc(NC(=O)C2(c3ccccc3)CCCC2)cc1 (stereo unspecified) | 0
Nc1ncc(Br)cc1-c1nc2cc(Cl)cnc2[nH]1 | 0
COc1ccc(C2=NN(C3CCCCCC3)C(=O)[C@@H]3CC=CC[C@H]23)cc1OCCCCOc1ccc(-c2nn[nH]n2)cc1 | 0
CC(C)(C)OC(=O)N1CCN(c2nccc(-c3ccc(-c4ccc(Cl)cc4)s3)n2)CC1 | 0
O=C(OCc1ccccc1)N1CCC(c2cc(-c3ccncc3)c(-c3ccc(F)cc3)[nH]2)CC1 | 0
CC(C)NCC(=O)Nc1cccc(C(=O)Nc2cccc(C(F)(F)F)c2)c1 | 0
